From PubChem BioAssay (Tox21)
Results filed as inconclusive are left out. Activity calls are given as the source filed them. Unless noted, calls follow the shape of the dose curve; as a rule, active = well fitted curve in the direction sought with a large enough effect in the repeat runs; inconclusive = weak or mixed curves; inactive = no such curve, though single readings can be large; an effect the other way counts as inactive or inconclusive.

Columns and labels:
[1] = qHTS assay for small molecule agonists of the p53 signaling pathway (AID 651631; calls by dose curve; also: potency is read from the fitted curve at half-maximal effect; nearly all actives have a fitted effect of over 15% in size)
How it was run: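 Quantitative high-throughput format: 4,000 p53RE-bla HCT-116 cells/well, 5 h pre-incubation, 16 h compound exposure at 37 °C, 2 h room-temperature substrate step, fluorescence intensity measured.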

[2] = qHTS assay for small molecules that induce genotoxicity in human embryonic kidney cells expressing luciferase-tagged ATAD5 - cell viability (AID 651634; calls by dose curve; also: nearly all actives have a fitted effect of over 25% in size; also: potency is read from the fitted curve at half-maximal effect)
How it was run: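 15.5 hr compound or vehicle exposure of HEK293T cells expressing luciferase-tagged ATAD5 at 37C; live-cell protease activity is read by fluorescence after 30 min of CellTiter-Fluor.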

[3] = qHTS assay for small molecule disruptors of the mitochondrial membrane potential - cell viability (AID 720634; calls by dose curve; also: nearly all actives have a fitted effect of over 20% in size; also: potency is read from the fitted curve at half-maximal effect)
How it was run: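 In this qHTS format, HepG2 cells plated overnight were pinned with compound, incubated 1 hr, and assayed for ATP luminescence with CellTiter-Glo after m-MPI dye addition.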

[4] = qHTS assay for small molecule disruptors of the mitochondrial membrane potential (AID 720635); also: potency is read from the fitted curve at half-maximal effect
How it was run: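 HepG2 cells exposed to compound 1 hr at 37C, then Mito-MPS dye 30 min. Ratio read of aggregate (540/590 nm) versus monomer (490/535 nm) fluorescence.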

[5] = qHTS assay to test for compound auto fluorescence at 590 nm (red) in HepG2 cells (AID 720674)
How it was run: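 Fluorescence at 590 nm emission following 540 nm excitation was recorded from HepG2 wells one hour after compound transfer, with DMSO-only wells as vehicle and Rose Bengal sodium equivalency as the scale.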

[6] = qHTS assay to test for compound auto fluorescence at 535 nm (green) in HepG2 cells (AID 720675)
[7] = qHTS assay to test for compound auto fluorescence at 535 nm (green) in HEK293 cells (AID 720680)
[8] = qHTS assay to test for compound auto fluorescence at 535 nm (green) in HEK293 cell free culture (AID 720682)
How it was run: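 Measurement is a direct plate read of green fluorescence (485 nm in, 535 nm out) after compound addition to serum-supplemented DMEM lacking cells, with fluorescein used to express intensities.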

[9] = qHTS assay to test for compound auto fluorescence at 590 nm (red) in HEK293 cell free culture (AID 720683)
How it was run: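 Cell-free wells of DMEM with 10% FBS received compound, and intrinsic fluorescence was read at excitation/emission 540/590 nm. Values expressed as equivalence to Rose Bengal sodium.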

[10] = qHTS assay to test for compound auto fluorescence at 590 nm (red) in HepG2 cell free culture (AID 720684)
How it was run: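 Rose Bengal sodium served as the reference for red signal. Test compounds were dispensed into serum-containing MEM (10% FBS) without cells, and plates were read at 540/590 nm.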

[11] = qHTS assay to test for compound auto fluorescence at 535 nm (green) in HepG2 cell free culture (AID 720686)
[12] = qHTS assay for small molecules that induce genotoxicity in human embryonic kidney cells expressing luciferase-tagged ATAD5 (AID 651632); also: nearly all actives have a fitted effect of over 15% in size
How it was run: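 Concentration-response screen for ATAD5 upregulation in HEK293T luciferase reporter cells; 16 hr treatment at 37C, then luminescence after 30 min with Amplite at room temperature.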

[13] = qHTS assay for small molecule agonists of the p53 signaling pathway - cell viability (AID 651633; calls by dose curve; also: nearly all actives have a fitted effect of over 30% in size; also: potency is read from the fitted curve at half-maximal effect)
How it was run: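 p53RE-bla cells were treated with compound for 16 hours at 37 C. Cytotoxicity was then measured as CellTiter-Glo luminescence after 30 min at room temperature.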

[14] = qHTS assay to test for compound auto fluorescence at 460 nm (blue) in HEK293 cells (AID 720678); also: potency is read from the fitted curve at half-maximal effect
How it was run: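 Triamterene serves as the blue fluorophore standard. Compound signal at 405/460 nm is read in HEK293 wells (2,000 cells, 10% dialyzed FBS) after overnight treatment at 37C.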

[15] = qHTS assay to test for compound auto fluorescence at 590 nm (red) in HEK293 cells (AID 720679)
How it was run: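 We plated HEK293 cells in 10% dialyzed FBS medium, let them adhere for 4-5 hr, then added 23 nL compound. Overnight at 37C and 5% CO2 preceded fluorescence measurement at 540/590nm.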

[16] = qHTS assay to test for compound auto fluorescence at 460 nm (blue) in HEK293 cell free culture (AID 720681); also: potency is read from the fitted curve at half-maximal effect
How it was run: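 Compounds were added to cell-free DMEM with 10% FBS and fluorescence read directly. The blue channel used 405 nm excitation and 460 nm emission, with triamterene as the reference fluorophore.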

[17] = qHTS assay to test for compound auto fluorescence at 460 nm (blue) in HepG2 cell free culture (AID 720685); also: potency is read from the fitted curve at half-maximal effect
How it was run: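 Cell-free plates of MEM plus 10% FBS received 23 nL compound or DMSO vehicle; blue-channel (405/460 nm) intensity scored against triamterene as reference fluorophore.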

[18] = qHTS assay to test for compound auto fluorescence at 460 nm (blue) in HepG2 cells (AID 720687); also: potency is read from the fitted curve at half-maximal effect
How it was run: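 HepG2 cells in MEM with 10% FBS, attached overnight at 37 C, were exposed to compound or DMSO for 1 hr at 37 C, 5% CO2. Blue fluorescence was read at 405/460 nm, with triamterene as reference fluorophore.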

[19] = biological target: Glucocorticoid receptor (Homo sapiens) (UniProt P04150); test: qHTS assay to identify small molecule agonists of the glucocorticoid receptor (GR) signaling pathway (AID 720691; active = well fitted activation curve with a large enough effect in the signal ratio in the repeat runs, not every such curve was filed as active; the % refers to the signal ratio); details: GR-bla HeLa, beta-lactamase reporter ratio, 18 h; activation: at 62.4 µM (top of the series)
How it was run: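 Measures GR pathway activation through a GRE-beta-lactamase reporter stably integrated in HeLa cells, with 18 h compound treatment at 37 C and fluorescence detection using a FRET substrate.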

[20] = biological target: Glucocorticoid receptor (Homo sapiens) (UniProt P04150); test: qHTS assay to identify small molecule antagonists of the glucocorticoid receptor (GR) signaling pathway (AID 720692; active = well fitted inhibition curve with a large enough effect in the signal ratio in the repeat runs, not every such curve was filed as active; the % refers to the signal ratio)
How it was run: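 Tox21 10K library screened in concentration-response for blockade of dexamethasone (5 nM final)-induced GRE-bla reporter activity in HeLa cells; 18 h treatment, fluorescence read.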

Measured: Potency
Tags tell the direction and shape of the fitted curve or compound fluorescence and quenching.

Chain of Glucocorticoid receptor (Homo sapiens) (P04150 whole entry, looked up): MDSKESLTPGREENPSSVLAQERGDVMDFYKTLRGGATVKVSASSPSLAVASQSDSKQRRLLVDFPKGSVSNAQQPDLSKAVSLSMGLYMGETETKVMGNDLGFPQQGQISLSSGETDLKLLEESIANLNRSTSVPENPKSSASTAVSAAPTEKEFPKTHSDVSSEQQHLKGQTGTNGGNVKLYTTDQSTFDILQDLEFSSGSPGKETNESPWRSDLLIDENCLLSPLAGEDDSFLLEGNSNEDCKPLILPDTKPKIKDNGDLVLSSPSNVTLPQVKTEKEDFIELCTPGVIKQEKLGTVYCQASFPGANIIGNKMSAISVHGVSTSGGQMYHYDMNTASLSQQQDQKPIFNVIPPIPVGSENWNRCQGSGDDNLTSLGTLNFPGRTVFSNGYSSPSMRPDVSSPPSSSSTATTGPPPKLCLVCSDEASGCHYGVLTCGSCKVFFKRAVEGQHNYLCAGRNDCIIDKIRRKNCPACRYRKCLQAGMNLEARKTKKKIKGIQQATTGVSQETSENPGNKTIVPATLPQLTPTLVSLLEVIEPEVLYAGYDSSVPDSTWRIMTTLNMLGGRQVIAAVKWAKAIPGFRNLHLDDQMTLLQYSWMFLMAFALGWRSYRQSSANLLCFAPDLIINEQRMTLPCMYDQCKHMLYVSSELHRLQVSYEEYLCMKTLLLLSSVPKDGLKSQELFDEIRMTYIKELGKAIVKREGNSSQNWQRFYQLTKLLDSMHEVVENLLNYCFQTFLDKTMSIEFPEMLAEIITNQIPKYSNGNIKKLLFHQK

CCOc1ccc2nc3cc(N)ccc3c(N)c2c1
inactive: [2] | [3] | [5] | [6] | [7] | [8] | [9] | [10] | [11]
active: [1] 11.9 µM | [4] 2.66 µM

CCCCCCCCCCC=O
not listed: [1] | [8] | [9]
inactive: all other assays above

Cc1onc(-c2c(Cl)cccc2Cl)c1C(=O)N[C@@H]1C(=O)N2[C@@H]1SC(C)(C)[C@@H]2C(=O)O
not listed: [1] | [15] | [20]
inactive: all other assays above

[Cl][Bi]([Cl])([c]1ccccc1)([c]1ccccc1)[c]1ccccc1
active: [1] 24.2 µM | [13] 21.6 µM | [2] 60.8 µM | [4] 43 µM
not listed: [3] | [6] | [7] | [12] | [19] | [20]
inactive: all other assays above

CCCCCCCC[N+](CCCCCCCC)(CCCCCCCC)CCCCCCCC
active: [13] 13.7 µM | [2] 30.6 µM | [3] 27.3 µM | [4] 0.0768 µM
not listed: [1] | [9] | [17] | [19] | [20]
inactive: all other assays above

Cc1cc(=O)oc2cc(N(C)C)ccc12
active: [1] 48.6 µM | [14] 39.8 µM [fluorescent] | [16] 39.8 µM | [17] 44.7 µM [fluorescent] | [18] 44.7 µM [fluorescent]
not listed: [2] | [4] | [12] | [15] | [19] | [20]
inactive: all other assays above

CCCCCCCCCCn1cc[n+](CCCCCCCCCC)c1C
active: [13] 68.7 µM | [2] 68.7 µM | [3] 54.5 µM | [4] 2.17 µM
not listed: [1] | [8] | [19] | [20]
inactive: all other assays above

O=C1c2c(O)ccc(Nc3ccc(CCO)cc3)c2C(=O)c2c([N+](=O)[O-])ccc(O)c21
active: [2] 48.6 µM | [4] 1.93 µM
not listed: [1] | [8] | [20]
inactive: all other assays above

Cc1cc(O)c(C(C)(C)C)cc1C(C)(C)C
active: [13] 9.69 µM | [2] 15.4 µM | [3] 15.4 µM | [4] 0.969 µM
not listed: [1] | [7] | [19] | [20]
inactive: all other assays above

CCCCCCCCOC(=O)c1ccc(O)cc1
active: [3] 24.3 µM | [4] 17.2 µM
not listed: [1] | [8] | [19] | [20]
inactive: all other assays above

O=C(NO)C1(NS(=O)(=O)c2ccc(Oc3ccc(F)cc3)cc2)CCOCC1
not listed: [1] | [20]
inactive: all other assays above

CCCCCCCCCCCCCCCCCC[N+](C)(C)Cc1ccccc1
active: [13] 24.6 µM | [2] 55 µM | [3] 69.2 µM | [4] 15.5 µM
not listed: [1] | [7] | [11] | [19] | [20]
inactive: all other assays above
